{"source": "PubChem BioAssay (NCATS)", "note": "Starred links: 1 amine or outer side, 2 acyl side, 3 side chain; linkers in the order of their positions; H or OH if unused. Positions of bridges follow the written chain, without caps; N, C: chain ends. Non-standard residues stand in square brackets, D forms with d. Residues, ends and D or L forms follow the SMILES beside them. *: point of attachment. X2 = NC1=C[C@@H](O)C[C@H]([C@H](N[*:1])C(=O)[*:2])N1; ΔAla(3-NHCONH2) = NC(=O)NC=C(N)C(=O)O; β3hOrn = NCCC[C@H](N)CC(=O)*; Dap = NC[C@H](N)C(=O)O", "data": [{"test": "qHTS profiling of the MIPE4 collection as inhibitors of Plasmodium falciparum (HB3) proliferation (AID 743347);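 note: plate controls were DMSO vehicle wells for no effect and artemisinin wells for full effect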", "settings": "P. falciparum HB3 in erythrocytes, SYBR Green DNA, 72 h; at 28.5 µM (top of the series)", "from_the_text": "Plasmodium falciparum is a virulent malarial parasite that kills 1-2 million people worldwide each year. Transmitted by mosquitoes, the sporozoite form of the parasite enters the blood stream to infect hepatocytes, where they become merozoites that infect red blood cells (erythrocytes). Within erythrocytes, merozoites begin a […] cycle of growth and division, after which the parasite is released to infect new red blood cells. Gametocytes, which form within erythrocytes as well, circulate in the bloodstream and are ingested by the mosquito, thereby completing the life cycle. To profile malarial isolates for differential chemical responses and to identify inhibitors of malarial growth, an assay that measures P. falciparum growth and replication within erythrocytes was employed. This assay uses a DNA binding fluorescent dye (SYBR Green) to detect parasite DNA following cell lysis. Because mature erythrocytes lack DNA, only Plasmodium-derived DNA is detected.\nThe SYBR Green viability assay was adapted from a method described previously (Plouffe et al., 2008). For screening 3 ul culture medium was dispensed into 1536 well black clear bottom plates (Aurora Biotechnologies) using a Multidrop Combi (Thermo Fisher Scientific Inc.), 23 nL compounds in DMSO were added by a pin tool (Kalypsys), and 5 ul of erythrocytes infected with P. falciparum (0.3% parasitemia, 2.5% hematocrit final concentration) were added. The plates were incubated at 37 C in a humidified incubator in 5% CO2 for 72 h, and 2 ul lysis buffer (20 mM Tris HCl, 10 mM EDTA, 0.16% saponin, 1.6% triton X, 10X SYBR Green I supplied as 10,000X […] by Invitrogen) was added to each well. The plates were mixed for 25 sec with gentle shaking and incubated overnight at room temperature in the dark. The following morning, fluorescence intensity at 485(14) nm excitation and 535(25) nm emission wavelengths was measured on an EnVision (Perkin Elmer) plate reader. Plate reads were normalized relative to the control inhibitor (0.29 uM artemisinin) and vehicle (DMSO) wells present on each plate and then corrected by an algorithm using vehicle-only control plates at the beginning and end of the compound plate stack.", "units": {"growth, % of control": "%"}, "values": [{"smiles": "Cc1nc2c(C#N)cccc2n1-c1ccc(C(=O)NC2CC2)s1", "growth, % of control": 4.26}, {"smiles": "CCN(CC)CCOc1ccc2c(=O)c3ccc(Cl)cc3n(CCN(CC)CC)c2c1", "growth, % of control": 5.14}, {"smiles": "C[C@]1(COc2ccc(N3CCC(Oc4ccc(OC(F)(F)F)cc4)CC3)cc2)Cn2cc([N+](=O)[O-])nc2O1", "growth, % of control": 88.7}, {"smiles": "CC(C)(C)OC(=O)N[C@@H](Cc1ccc(O[S+](=O)([O-])c2cccc3cnccc23)cc1)C(=O)Nc1ccc(-c2ccccc2)cc1", "growth, % of control": 4.11}, {"smiles": "CN(C)CCC=C1c2ccccc2COc2ccccc21", "growth, % of control": 96.7}, {"smiles": "C[C@H]1C[C@H]2C3CCC4=CC(=O)C=C[C@@]4(C)[C@@]3(Cl)[C@@H](O)CC2(C)[C@@]1(OC(=O)c1ccco1)C(=O)CCl", "note": "(some centres not stated)", "growth, % of control": 5.44}, {"smiles": "CN[C@@H]1[C@@H](O[C@H]2[C@H](O[C@H]3[C@H](O)[C@@H](O)[C@H](N=C(N)N)[C@@H](O)[C@H]3N=C(N)N)O[C@@H](C)[C@]2(O)C=O)O[C@@H](CO)[C@H](O)[C@H]1O", "growth, % of control": 86.4}, {"smiles": "NCCC[C@H](N)CC(=O)N[C@H]1CNC(=O)[C@H]([C@H]2C[C@H](O)C=C(N)N2)NC(=O)C(=CNC(N)=O)NC(=O)[C@H](CO)NC(=O)[C@H](CO)NC1=O", "note": "(β3hOrn-[Dap]SS[ΔAla(3-NHCONH2)][X2]; lactam 1-C)", "growth, % of control": 100}, {"smiles": "COC1=C2C[C@H](C)C[C@H](OC)[C@@H](O)[C@@H](C)C=C(C)[C@H](OC(N)=O)[C@@H](OC)C=CC=C(C)C(=O)NC(=CC1=O)C2=O", "growth, % of control": 2.93}, {"smiles": "COc1ccc(S(=O)(=O)N(CCO)c2ccccc2CN(C)CC=Cc2ccc(Cl)cc2)cc1", "growth, % of control": 9.71}, {"smiles": "CN([C@@H](Cc1ccc(O[S+](=O)([O-])c2cccc3cnccc23)cc1)C(=O)N1CCN(C(=O)OCc2ccccc2)CC1)[S+](=O)([O-])c1cccc2cnccc12", "growth, % of control": 8.42}, {"smiles": "CC(C)=CCCC(C)=CCNCCNC1C2CC3CC(C2)CC1C3", "note": "(configuration not stated)", "growth, % of control": 2.71}, {"smiles": "CN(C(=O)OC(C)(C)C)[C@@H](Cc1ccc(O[S+](=O)([O-])c2cccc3cnccc23)cc1)C(=O)N1CCN(C(=O)OCc2ccccc2)CC1", "growth, % of control": 8.16}, {"smiles": "CO[C@H]1C=CO[C@@]2(C)Oc3c(C)c(O)c4c(O)c(c(C=NN5CCN(C)CC5)c(O)c4c3C2=O)NC(=O)C(C)=CC=CC(C)[C@H](O)[C@@H](C)[C@@H](O)[C@@H](C)[C@@H](OC(C)=O)[C@H]1C", "note": "(some centres not stated)", "growth, % of control": 6.73}, {"smiles": "C[C@H]1Cc2c([nH]c3cc(Cl)c(F)cc23)[C@@]2(N1)C(=O)Nc1ccc(Cl)cc12", "growth, % of control": 7.99}, {"smiles": "C[C@H]1CCN(C(=O)CC#N)C[C@H]1N(C)c1ncnc2[nH]ccc12", "growth, % of control": 114}, {"smiles": "CCOc1ccc(F)cc1C1(O)C(N)=Nc2ccc(Cl)cc21", "note": "(configuration not stated)", "growth, % of control": 5.81}, {"smiles": "CC1(C)O[C@@H]2[C@H]3OC(C)(C)O[C@]3(COS(N)(=O)=O)OC[C@H]2O1", "growth, % of control": 59.9}, {"smiles": "COc1cc(C)c2c(Oc3cccc(C(F)(F)F)c3)c(OC)cc(NCCCC(C)N)c2n1", "note": "(configuration not stated)", "growth, % of control": 2.71}, {"smiles": "CC(=O)NCC1CN(c2ccc(N3CCOCC3)c(F)c2)C(=O)O1", "note": "(configuration not stated)", "growth, % of control": 99}, {"smiles": "CCCC[C@@H]1C[C@@H](C(=O)NC([C@H](C)Cl)[C@H]2O[C@H](S)[C@H](O)[C@@H](O)[C@@H]2O)N(C)C1", "note": "(some centres not stated)", "growth, % of control": 52.4}, {"smiles": "O=CN(O)CCCP(=O)(O)O", "growth, % of control": 9.42}]}]}
